From PubChem BioAssay (Tox21) come the findings set out here.

Structures are written as SMILES. Unmarked numbers belong to inactive results. Inconclusive results are not listed. Calls of active or inactive are those of the source. Unless noted, calls come from the whole dose curve; as a rule, active = well fitted curve in the direction sought with a large enough effect in the repeat runs; inconclusive = weak or mixed curves; inactive = no such curve, though single readings can be large; an effect the other way counts as inactive or inconclusive.

Assay [1] addresses Thyrotropin-releasing hormone receptor (Homo sapiens) (UniProt P34981). Put plainly: qHTS assay to identify small molecule agonists of the thyrotropin-releasing hormone receptor (TRHR) signaling pathway (AID 1346891; calls by dose curve;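 note: HEK293 cells expressing TRHR with calcium dye readout; series mostly up to about 58 µM; % is set by controls: 0 for no effect and ±100 for the full control effect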). Put shortly:
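HEK293/TRHR cells, 1500 per well, 18 h 37 °C; Ca dye 2 h 37 °C; pin-tool compound addition (agonist mode); kinetic fluorescence 3 min, 1 s reads; 15 concentrations, triplicate.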
For orientation: Quantitative high-throughput screening tests each substance at several concentrations.

The nature of assay [2]: Human pregnane X receptor (PXR) small molecule agonists, qHTS cell viability counter screen (AID 1346977). Note: % is set by controls: 0 for no effect and ±100 for the full control effect; nearly all actives have a fitted effect of over 50% in size. Put shortly: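 Fluorescence read-out (CellTiter-Fluor) of viability in PXR-Luc HepG2 cells, multiplexed with the luciferase agonist read. Compounds in DMSO added after 5hr plating; 24hr total exposure at 37C, 5% CO2.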
The nature of assay [3]: Caspase-3/7 induction in HepG2 cells by small molecules, qHTS assay (AID 1346978). Note: % is set by controls: 0 for no effect and ±100 for the full control effect; nearly all actives have a fitted effect of over 15% in size. Put shortly: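 Caspase-3/7 induction was measured by Caspase-Glo 3/7 luminescence (30 min, room temperature) after a 17 hr compound exposure of wild-type HepG2 cells seeded at 2,000 per well and pre-incubated 5 hr.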
A short description of assay [4]: Caspase-3/7 induction in CHO-K1 cells by small molecules, qHTS cell viability counter screen (AID 1346979). For activity change, negative = cytotoxicity: % is set by controls: 0 for no effect and ±100 for the full control effect. Note: nearly all actives have a fitted effect of over 35% in size. Note: potency is the fitted concentration of half-maximal effect. Put shortly: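 CHO-K1 wt, 1,500 cells/well; 5hr pre-incubation 37C/5% CO2; compound pin transfer (DMSO); 16hr exposure; CellTiter-Fluor added, 1hr, fluorescence read.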
Assay [5] can be described thus: Caspase-3/7 induction in CHO-K1 cells by small molecules, qHTS assay (AID 1346980). Note: % is set by controls: 0 for no effect and ±100 for the full control effect; nearly all actives have a fitted effect of over 15% in size. In short, it runs like this:
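Luminescent Caspase-Glo 3/7 read (30min, room temperature) quantified apoptosis induction. Cells were wild-type CHO-K1, treated with compound for 17hr at 37 C and 5% CO2.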

A short description of assay [6]: Caspase-3/7 induction in HepG2 cells by small molecules, qHTS cell viability counter screen (AID 1346981). Note: series mostly up to about 92 µM; % is set by controls: 0 for no effect and ±100 for the full control effect; nearly all actives have a fitted effect of over 30% in size. Put shortly: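 Cell viability is measured as a cytotoxicity counter screen alongside the Caspase-Glo 3/7 readout in identical wells. Wild-type HepG2 cells are treated with test compounds for 16 hr at 37 C before CellTiter-Fluor addition and a 1-hr incubation.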

The target in assay [7] is Nuclear receptor subfamily 1 group I member 2 (Homo sapiens) (UniProt O75469). The assay is described as follows: Human pregnane X receptor (PXR) small molecule agonists, qHTS assay (AID 1346982). For activation: % is set by controls: 0 for no effect and ±100 for the full control effect. Note: nearly all actives have a fitted effect of over 35% in size. Note: potency is the fitted concentration of half-maximal effect. Put shortly: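 Cells: HepG2 stably carrying PXR-Luc. Medium held 5% charcoal-stripped FBS. Compounds in DMSO added after 5 hr plating, incubated 24 hr, then luminescence quantified with ONE-Glo.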
Nuclear receptor subfamily 1 group I member 2 (Homo sapiens), sequence (O75469 whole entry, looked up): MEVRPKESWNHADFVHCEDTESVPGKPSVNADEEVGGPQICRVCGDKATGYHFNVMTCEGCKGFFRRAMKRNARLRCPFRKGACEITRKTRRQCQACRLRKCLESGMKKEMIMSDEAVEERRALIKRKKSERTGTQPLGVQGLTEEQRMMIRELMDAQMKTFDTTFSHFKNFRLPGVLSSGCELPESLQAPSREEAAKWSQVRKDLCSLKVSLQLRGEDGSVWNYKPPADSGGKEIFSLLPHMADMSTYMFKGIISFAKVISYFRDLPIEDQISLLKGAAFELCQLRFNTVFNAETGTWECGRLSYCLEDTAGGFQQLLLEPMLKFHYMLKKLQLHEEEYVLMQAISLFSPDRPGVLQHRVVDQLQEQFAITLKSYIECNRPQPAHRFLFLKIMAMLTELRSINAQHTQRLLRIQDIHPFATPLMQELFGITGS

The target of assay [8] is Cytochrome P450 2D6 (Homo sapiens) (UniProt P10635). The assay is described as follows: Cytochrome P450 Family 2 Subfamily D Member 6 (CYP2D6) small molecule antagonists: luciferase reporter qHTS assay (AID 1671196). For activity change, negative = inhibition: series mostly up to about 120 µM; % is set by controls: 0 for no effect and ±100 for the full control effect. Note: nearly all actives have a fitted effect of over 50% in size. Note: potency is the fitted concentration of half-maximal effect. In short, it runs like this:
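Enzyme and proluciferin substrate were first combined with test chemical for 10 min at room temperature. Adding NADPH regeneration solution started a 1 h reaction, stopped with luciferin detection reagent and read by luminescence 20 min later.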
On the technique in general: A reporter such as luciferase makes a cellular process visible.

For assay [9], the target named is Cytochrome P450 2C9 (Homo sapiens) (UniProt P11712). Put plainly: Cytochrome P450 Family 2 Subfamily C Member 9 (CYP2C9) small molecule antagonists: luciferase reporter qHTS assay (AID 1671198). Note: nearly all actives have a fitted effect of over 50% in size. Note: potency is the fitted concentration of half-maximal effect. In short, it runs like this: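 Enzyme-substrate mix preincubated with compound 10 min at room temperature; reaction started with NADPH regeneration solution, 1 h 37C. Luminescent luciferin product read after 20 min detection reagent.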
Cytochrome P450 2C9 (Homo sapiens), sequence (P11712 whole entry, looked up): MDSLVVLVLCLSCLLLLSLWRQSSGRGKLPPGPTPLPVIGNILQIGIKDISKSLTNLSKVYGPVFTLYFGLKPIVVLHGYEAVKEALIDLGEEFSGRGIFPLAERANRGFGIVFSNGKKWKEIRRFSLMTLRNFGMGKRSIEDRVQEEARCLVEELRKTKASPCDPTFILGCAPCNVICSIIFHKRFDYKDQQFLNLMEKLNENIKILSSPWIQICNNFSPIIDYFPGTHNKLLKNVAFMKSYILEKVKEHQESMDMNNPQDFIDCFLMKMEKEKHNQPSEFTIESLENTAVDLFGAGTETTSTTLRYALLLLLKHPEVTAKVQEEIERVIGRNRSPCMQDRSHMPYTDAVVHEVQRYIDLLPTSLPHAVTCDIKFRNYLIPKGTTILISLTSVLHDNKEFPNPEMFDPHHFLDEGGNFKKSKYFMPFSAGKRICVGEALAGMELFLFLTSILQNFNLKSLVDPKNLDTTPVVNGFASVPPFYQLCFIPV

The target of assay [10] is Cytochrome P450 1A2 (Homo sapiens) (UniProt P05177). Put plainly: Cytochrome P450 Family 1 Subfamily A Member 2 (CYP1A2) small molecule antagonists: luciferase reporter qHTS assay (AID 1671199). Note: nearly all actives have a fitted effect of over 50% in size. Note: potency is the fitted concentration of half-maximal effect. In short, it runs like this: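 Compounds were incubated with CYP1A2 and a luminogenic proluciferin substrate for 10 min at room temperature before the reaction was started with NADPH regeneration solution. After 1 h, detection reagent was added and light output, proportional to CYP activity, was recorded.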
Cytochrome P450 1A2 (Homo sapiens), sequence (P05177 whole entry, looked up): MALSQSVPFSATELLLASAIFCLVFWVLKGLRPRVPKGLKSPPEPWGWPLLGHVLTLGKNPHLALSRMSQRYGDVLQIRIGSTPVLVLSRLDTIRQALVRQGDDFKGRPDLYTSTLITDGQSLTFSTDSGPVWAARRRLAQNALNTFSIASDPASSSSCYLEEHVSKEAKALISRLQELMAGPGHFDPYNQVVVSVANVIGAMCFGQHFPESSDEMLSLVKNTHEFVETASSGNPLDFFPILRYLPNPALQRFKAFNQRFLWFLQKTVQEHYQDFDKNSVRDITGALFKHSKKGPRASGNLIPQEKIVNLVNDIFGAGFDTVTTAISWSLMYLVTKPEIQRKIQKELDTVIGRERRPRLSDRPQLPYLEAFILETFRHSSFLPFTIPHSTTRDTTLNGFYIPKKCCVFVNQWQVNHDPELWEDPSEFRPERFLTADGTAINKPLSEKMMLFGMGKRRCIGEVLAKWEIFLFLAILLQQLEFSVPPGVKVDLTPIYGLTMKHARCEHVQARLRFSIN

Assay [11] concerns the target Voltage-gated inwardly rectifying potassium channel KCNH2 (Homo sapiens) (UniProt Q12809). Put plainly: Human Ether-a-go-go-Related Gene (hERG) channel small molecule antagonists: fluorescence cell-based qHTS assay (AID 1671200). Put shortly: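 Read-out: thallium influx as a surrogate for potassium, tracked as fluorescence (480 nm ex/540 nm em) every second for 2 min after Stimulus Buffer addition in dye-loaded hERG-U2OS cells.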
A general note: Block of hERG is tested as a sign of cardiac risk.

Assay [12] deals with Cytochrome P450 3A4 (Homo sapiens) (UniProt P08684). Put plainly: Cytochrome P450 Family 3 Subfamily A Member 4 (CYP3A4) small molecule antagonists: luciferase reporter qHTS assay (AID 1671201). Put shortly: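 Luminescent readout (RLU) proportional to CYP3A4 activity, from luciferin generated off a proluciferin substrate. Enzyme–substrate mix plus compound 10 min at room temp, NADPH regeneration 1 h, detection reagent 20 min.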
Cytochrome P450 3A4 (Homo sapiens), sequence (P08684 whole entry, looked up): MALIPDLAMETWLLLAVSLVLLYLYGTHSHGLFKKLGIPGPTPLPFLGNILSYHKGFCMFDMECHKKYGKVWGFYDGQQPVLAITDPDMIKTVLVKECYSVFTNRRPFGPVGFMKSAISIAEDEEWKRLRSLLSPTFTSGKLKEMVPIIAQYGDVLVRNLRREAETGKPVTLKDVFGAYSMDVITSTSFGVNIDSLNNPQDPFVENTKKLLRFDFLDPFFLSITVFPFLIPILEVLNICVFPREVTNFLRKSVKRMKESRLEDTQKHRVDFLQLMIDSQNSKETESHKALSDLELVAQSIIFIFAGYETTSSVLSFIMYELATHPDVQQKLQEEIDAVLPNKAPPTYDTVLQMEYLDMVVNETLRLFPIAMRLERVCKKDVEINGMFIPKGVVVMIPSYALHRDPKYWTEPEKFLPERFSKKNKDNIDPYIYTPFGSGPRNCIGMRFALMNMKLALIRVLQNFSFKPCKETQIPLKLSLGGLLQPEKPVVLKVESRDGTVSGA

Assay [13] concerns the target Nuclear receptor subfamily 1 group I member 2 (Rattus norvegicus) (UniProt Q9R1A7). Put plainly: Rat pregnane X receptor (rPXR) activation by small molecules, qHTS assay (AID 1346983). Note: % is set by controls: 0 for no effect and ±100 for the full control effect; nearly all actives have a fitted effect of over 20% in size. To be noted: rPXR luciferase reporter cells, One-Glo luminescence, 24 h; max activation: active compounds read high. In short, it runs like this:
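Luminescent readout (One-Glo luciferase, 30 min room temperature) followed 24 hr compound treatment at 37 C of rPXR cells plated 2,000 per well and preincubated 5hr; qHTS format with compounds delivered in DMSO.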

Assay [14] has as its target Nuclear receptor subfamily 1 group I member 2 (Homo sapiens) (UniProt O75469). Put plainly: CYP3A4 induction through human pregnane X receptor (PXR) by small molecules, qHTS assay (AID 1346984). Note: % is set by controls: 0 for no effect and ±100 for the full control effect; nearly all actives have a fitted effect of over 40% in size. Put shortly:
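Quantitative HTS in DPX-2 cells, i.e. HepG2 transfected with PXR response element and CYP3A4-promoter luciferase. Compounds in DMSO incubated 24hr at 37C; then P450-Glo CYP3A4 substrate, 3uM final, 3hr; One-Glo luminescence.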

The target is the same in assay [15]. Put plainly: Human pregnane X receptor (PXR) activation by small molecules, qHTS assay (AID 1346985). Note: nearly all actives have a fitted effect of over 40% in size. Note: potency is the fitted concentration of half-maximal effect. Put shortly:
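DPX-2 cells (HepG2 co-transfected with a PXR response element and a CYP3A4-promoter luciferase construct) were seeded at 2,000 per well, rested 5 hr at 37C, then exposed to DMSO-dissolved compounds for 24 hr. Activation was read as luciferase luminescence.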

Assay [16] concerns the target Cytochrome P450 2C19 (Homo sapiens) (UniProt P33261). The assay is described as follows: Cytochrome P450 Family 2 Subfamily C Member 19 (CYP2C19) small molecule antagonists: luciferase reporter qHTS assay (AID 1671197). Note: potency is the fitted concentration of half-maximal effect; nearly all actives have a fitted effect of over 65% in size. Put shortly: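 Relative luminescence units recorded 20 min after the detection reagent stopped a 1 h, 37C CYP2C19 reaction on proluciferin substrate, which was started by NADPH regeneration following 10 min room-temperature compound preincubation; ketoconazole positive control.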

Voltage-gated inwardly rectifying potassium channel KCNH2 (Homo sapiens), sequence (Q12809 whole entry, looked up): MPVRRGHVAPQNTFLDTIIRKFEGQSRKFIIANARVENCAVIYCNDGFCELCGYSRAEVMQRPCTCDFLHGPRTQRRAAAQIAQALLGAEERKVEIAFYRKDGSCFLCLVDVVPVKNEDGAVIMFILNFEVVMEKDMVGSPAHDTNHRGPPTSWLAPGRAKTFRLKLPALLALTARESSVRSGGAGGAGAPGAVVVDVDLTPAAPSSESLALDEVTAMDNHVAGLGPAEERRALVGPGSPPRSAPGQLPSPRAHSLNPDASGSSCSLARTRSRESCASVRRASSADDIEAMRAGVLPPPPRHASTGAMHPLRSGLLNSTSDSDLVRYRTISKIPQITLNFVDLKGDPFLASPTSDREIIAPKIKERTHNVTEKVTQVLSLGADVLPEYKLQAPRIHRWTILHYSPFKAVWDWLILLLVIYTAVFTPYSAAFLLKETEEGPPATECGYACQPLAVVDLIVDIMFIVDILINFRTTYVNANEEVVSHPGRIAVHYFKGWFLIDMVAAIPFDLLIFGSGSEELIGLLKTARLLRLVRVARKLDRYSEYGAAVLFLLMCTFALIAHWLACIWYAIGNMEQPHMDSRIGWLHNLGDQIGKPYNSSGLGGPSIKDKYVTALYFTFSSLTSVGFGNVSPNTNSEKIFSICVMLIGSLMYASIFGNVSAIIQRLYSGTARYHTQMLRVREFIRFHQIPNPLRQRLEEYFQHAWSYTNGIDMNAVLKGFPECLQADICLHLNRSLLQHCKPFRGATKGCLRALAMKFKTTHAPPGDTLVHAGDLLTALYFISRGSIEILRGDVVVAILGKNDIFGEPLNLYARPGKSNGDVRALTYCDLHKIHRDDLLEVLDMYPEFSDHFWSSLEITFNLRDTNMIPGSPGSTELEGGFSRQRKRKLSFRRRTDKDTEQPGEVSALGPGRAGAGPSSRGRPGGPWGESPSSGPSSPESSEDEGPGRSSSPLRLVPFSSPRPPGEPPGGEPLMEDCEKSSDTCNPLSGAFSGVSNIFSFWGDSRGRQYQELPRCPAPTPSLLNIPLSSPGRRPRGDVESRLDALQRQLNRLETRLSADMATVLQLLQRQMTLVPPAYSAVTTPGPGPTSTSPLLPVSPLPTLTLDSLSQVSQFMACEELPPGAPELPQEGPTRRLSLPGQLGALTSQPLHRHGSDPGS
Cytochrome P450 2C19 (Homo sapiens), sequence (P33261 whole entry, looked up): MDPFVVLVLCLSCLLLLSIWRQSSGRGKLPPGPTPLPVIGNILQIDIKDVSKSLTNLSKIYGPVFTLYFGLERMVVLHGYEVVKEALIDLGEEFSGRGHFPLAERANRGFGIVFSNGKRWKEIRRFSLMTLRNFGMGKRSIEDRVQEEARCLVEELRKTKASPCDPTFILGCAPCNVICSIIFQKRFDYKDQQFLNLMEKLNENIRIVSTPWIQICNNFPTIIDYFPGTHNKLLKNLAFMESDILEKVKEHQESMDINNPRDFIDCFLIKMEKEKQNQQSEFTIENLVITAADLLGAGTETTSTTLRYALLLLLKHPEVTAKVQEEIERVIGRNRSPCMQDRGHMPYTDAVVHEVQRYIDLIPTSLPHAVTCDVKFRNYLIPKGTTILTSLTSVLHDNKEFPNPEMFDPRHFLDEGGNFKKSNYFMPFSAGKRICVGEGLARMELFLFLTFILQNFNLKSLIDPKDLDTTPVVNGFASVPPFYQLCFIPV
Thyrotropin-releasing hormone receptor (Homo sapiens), sequence (P34981 whole entry, looked up): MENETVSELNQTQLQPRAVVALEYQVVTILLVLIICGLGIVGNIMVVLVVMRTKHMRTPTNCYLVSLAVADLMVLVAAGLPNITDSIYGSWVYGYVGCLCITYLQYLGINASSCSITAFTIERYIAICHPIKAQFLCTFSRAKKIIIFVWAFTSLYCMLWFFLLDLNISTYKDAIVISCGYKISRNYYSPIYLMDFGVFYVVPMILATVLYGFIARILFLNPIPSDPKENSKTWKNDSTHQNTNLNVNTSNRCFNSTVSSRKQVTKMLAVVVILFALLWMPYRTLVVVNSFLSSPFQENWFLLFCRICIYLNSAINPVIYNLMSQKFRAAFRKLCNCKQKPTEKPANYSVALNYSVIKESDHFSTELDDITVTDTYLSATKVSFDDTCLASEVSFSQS
Cytochrome P450 2D6 (Homo sapiens), sequence (P10635 whole entry, looked up): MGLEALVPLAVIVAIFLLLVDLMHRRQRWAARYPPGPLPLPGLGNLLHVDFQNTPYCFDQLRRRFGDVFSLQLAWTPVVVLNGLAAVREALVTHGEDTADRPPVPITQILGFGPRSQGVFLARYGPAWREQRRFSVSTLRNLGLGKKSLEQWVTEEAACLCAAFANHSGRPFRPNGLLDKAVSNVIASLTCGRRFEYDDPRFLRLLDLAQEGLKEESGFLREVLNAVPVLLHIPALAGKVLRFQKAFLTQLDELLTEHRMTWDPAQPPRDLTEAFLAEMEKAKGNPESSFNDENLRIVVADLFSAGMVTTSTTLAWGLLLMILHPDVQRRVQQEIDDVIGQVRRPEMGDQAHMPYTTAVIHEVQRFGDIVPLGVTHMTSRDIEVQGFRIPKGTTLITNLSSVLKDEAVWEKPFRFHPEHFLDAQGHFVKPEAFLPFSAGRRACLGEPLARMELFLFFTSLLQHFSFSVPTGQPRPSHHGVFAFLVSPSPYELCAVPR
Nuclear receptor subfamily 1 group I member 2 (Rattus norvegicus), sequence (Q9R1A7 whole entry, looked up): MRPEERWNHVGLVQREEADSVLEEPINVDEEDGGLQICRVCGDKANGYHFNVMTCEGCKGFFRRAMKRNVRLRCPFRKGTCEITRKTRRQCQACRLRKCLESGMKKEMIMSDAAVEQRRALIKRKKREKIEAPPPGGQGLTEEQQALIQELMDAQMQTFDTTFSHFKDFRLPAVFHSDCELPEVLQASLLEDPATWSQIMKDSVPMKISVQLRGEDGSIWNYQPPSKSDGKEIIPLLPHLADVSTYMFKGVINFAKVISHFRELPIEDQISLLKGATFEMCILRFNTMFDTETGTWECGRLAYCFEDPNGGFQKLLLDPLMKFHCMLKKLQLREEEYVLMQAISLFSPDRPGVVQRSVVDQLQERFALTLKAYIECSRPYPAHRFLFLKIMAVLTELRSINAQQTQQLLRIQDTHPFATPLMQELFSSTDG

Take `COC(=O)c1cc(Cl)ccc1NS(=O)(=O)C(F)(F)F`: the Potency result in [1], in assay [2], in [3], in assay [4], in [6] and in [7] was “inactive” in each case. Moreover, the Potency result in assay [8], in assay [9], in [11] and in [12] was “inactive” throughout. The outcome in assay [5] was inactive. Besides, the Potency in assay [10] was 0.55 µM (active).
`CC(=O)Nc1ccccc1C`: the Potency result in [1], in assay [2], in assay [3], in assay [4], in assay [6] and in assay [7] was “inactive” throughout. The Potency result in assay [8], in assay [9], in [10] and in assay [11] was “inactive” each time. Further, in [5], the result was inactive.
Take `CC(=O)OCC(=O)[C@H]1CC[C@H]2[C@@H]3CCC4=CC(=O)CC[C@]4(C)[C@H]3CC[C@]12C`: the Potency result in assay [1], in [2], in [3], in assay [4], in assay [6] and in assay [7] was “inactive” throughout. Moreover, the Potency result in assay [14], in [15], in assay [10], in assay [11] and in [12] was “inactive” each time. Also, the call in assay [5] was inactive. In assay [13], the max activation was 2.69%. Also, the Potency in assay [16] was 9.77 µM (active); in assay [9] it was 7.76 µM (active).
As for `CC(C)(C)C(=O)O`, the Potency entry in [1], in assay [2], in assay [3], in [4], in [6] and in assay [7] was “inactive” in each case. Further, the Potency entry in assay [8], in assay [9] and in assay [11] was “inactive” in each case. Besides, the result in [5] was inactive.
Regarding `CC1CN(c2cc3c(cc2F)c(=O)c(C(=O)O)cn3-c2ccc(F)cc2F)CCN1` (centres undefined), the activation in assay [1] is 0% [at 5.23 µM]; in [7] it was -2.46% [at 8.39 µM]. Moreover, the activity change, negative = cytotoxicity in [2] is -4.03% [at 8.39 µM]; in [4], -1.36% [at 8.39 µM]; in assay [6] it was -2.3% [at 8.39 µM]. The caspase activation in [3] is -0.856% [at 8.39 µM]. Further, the caspase-3/7 activation in assay [5] was -0.241% [at 8.39 µM]. In addition, the activity change, negative = inhibition in assay [8] was -0.211% [at 10.5 µM]; in assay [9], 2.17% [at 10.5 µM]; in assay [10] it was 1.79% [at 10.5 µM]; in assay [11], 3.92% [at 6.97 µM]; in assay [12], 4.32% [at 10.5 µM].
Consider `OC/C(Br)=C(\Br)CO`, for which the Potency result in [1], in assay [2], in [3], in assay [4], in assay [6] and in assay [7] was “inactive” each time. In addition, the Potency result in assay [9], in assay [11] and in assay [12] was “inactive” in each case. The compound was classed as inactive in [5]. In addition, the Potency in assay [8] was 35.3 µM (active); in [16], 31.5 µM (active).
In the case of `CC(Cl)C(Cl)Cl` (centres undefined), the Potency entry in [1], in assay [2], in assay [3], in assay [4], in assay [6] and in [7] was “inactive” each time. Besides, the Potency entry in [11] and in [12] was “inactive” throughout. Also, the outcome in assay [5] was inactive. Moreover, the Potency in assay [16] was 31.2 µM (active).
For `O=C(O)c1snc(Cl)c1Cl`, the Potency entry in [1], in assay [2], in [3], in [4], in assay [6] and in [7] was “inactive” throughout. Also, the Potency entry in assay [8], in assay [11] and in assay [12] was “inactive” in each case. Moreover, in [5], the compound was classed as inactive.
For `COc1cc2c(cc1OC)-c1cc(=Nc3c(C)cc(C)cc3C)n(C)c(=O)n1CC2`, the Potency entry in assay [1], in [2], in [3], in assay [14] and in assay [10] was “inactive” in each case. For the same compound, the Potency in [4] is 29.8 µM (active); in assay [7], 9.44 µM (active); in [15] it was 6.31 µM (active); in assay [8], 13.8 µM (active); in assay [16], 17.4 µM (active); in assay [9] it was 1.1 µM (active). Besides, the outcome in [5] was inactive.
